Reference: PubChem BioAssay AID602144 (Vanderbilt Specialized Chemistry Center, 2011)
Activity calls are given as the source filed them. Rule as the data show it: active = remaining activity below about 50%; inactive = the rest.

Molecular target: Phospholipase D1 (Homo sapiens) (UniProt Q13393)
Assay: PLD1 inhibitors in cells, Calu-1 cells, single concentration (AID 602144);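 also: tested at 200 nM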
Details: cellular PLD1 activity, stronger effect = lower value

Chain of Phospholipase D1 (Homo sapiens) (Q13393 whole entry, looked up): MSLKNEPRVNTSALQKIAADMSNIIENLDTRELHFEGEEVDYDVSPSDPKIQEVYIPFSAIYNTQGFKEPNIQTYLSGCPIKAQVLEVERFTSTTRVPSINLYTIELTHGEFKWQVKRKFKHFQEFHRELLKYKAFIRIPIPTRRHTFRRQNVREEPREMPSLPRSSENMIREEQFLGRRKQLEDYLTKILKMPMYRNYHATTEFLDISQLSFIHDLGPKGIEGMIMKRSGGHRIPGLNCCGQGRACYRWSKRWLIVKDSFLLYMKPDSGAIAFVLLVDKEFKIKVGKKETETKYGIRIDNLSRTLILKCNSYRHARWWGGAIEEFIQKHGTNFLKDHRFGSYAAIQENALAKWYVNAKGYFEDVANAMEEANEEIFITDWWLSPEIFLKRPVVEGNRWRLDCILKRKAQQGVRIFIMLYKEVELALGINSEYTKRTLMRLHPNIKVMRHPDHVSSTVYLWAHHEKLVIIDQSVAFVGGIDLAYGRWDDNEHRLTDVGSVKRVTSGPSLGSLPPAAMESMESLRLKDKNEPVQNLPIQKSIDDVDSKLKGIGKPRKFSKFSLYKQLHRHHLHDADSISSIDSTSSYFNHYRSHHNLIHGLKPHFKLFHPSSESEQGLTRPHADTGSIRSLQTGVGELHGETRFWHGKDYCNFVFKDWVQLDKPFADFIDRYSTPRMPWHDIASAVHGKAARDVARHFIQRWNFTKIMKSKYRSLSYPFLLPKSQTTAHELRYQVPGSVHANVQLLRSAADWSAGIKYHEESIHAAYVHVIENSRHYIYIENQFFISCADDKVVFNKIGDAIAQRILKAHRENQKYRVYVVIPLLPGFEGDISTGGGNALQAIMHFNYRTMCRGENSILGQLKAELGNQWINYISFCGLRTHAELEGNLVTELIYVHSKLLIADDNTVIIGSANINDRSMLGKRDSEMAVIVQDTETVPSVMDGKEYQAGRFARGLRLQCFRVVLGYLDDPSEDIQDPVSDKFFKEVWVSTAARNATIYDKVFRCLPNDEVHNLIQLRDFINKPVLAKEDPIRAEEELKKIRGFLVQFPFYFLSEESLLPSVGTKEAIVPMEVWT
Chain of Phospholipase D1 (Homo sapiens) (Q13393 whole entry, looked up): as above

SMILES | remaining activity
O=C(NCCN1CCC(n2c(=O)[nH]c3ccccc32)CC1)c1ccc2c(ccc3ccc4ccccc4c32)c1 | 74.8% (inactive)
O=C(NCCN1CC=C(n2c(=O)[nH]c3ccccc32)CC1)[C@H]1C[C@@H]1c1ccccc1 | 85.3% (inactive)
O=C(NCCN1CCC(n2c(=O)[nH]c3ccc(F)cc32)CC1)c1cccc2c1C(=O)c1ccccc1-2 | 0% (active)
C[C@@H](CN1CCC(n2c(=O)[nH]c3ccccc32)CC1)NC(=O)c1ccco1 | 41.7% (active)
CC(C)[C@@H](CN1CCC(n2c(=O)[nH]c3ccccc32)CC1)NC(=O)c1cc2cc(F)ccc2[nH]1 | 69.6% (inactive)
C[C@@H](CN1CCC(n2c(=O)[nH]c3cc(-c4ccc(F)c(F)c4)ccc32)CC1)NC(=O)[C@H]1C[C@@H]1c1ccccc1 | 59% (inactive)
C[C@H](CN1CCC(n2c(=O)[nH]c3cc(Cl)ccc32)CC1)NC(=O)c1cc2ccccc2[nH]1 | 0.888% (active)
C[C@@H](CN1CCC(n2nnc3cc(C(F)(F)F)ccc32)CC1)NC(=O)c1cnc2ccccc2c1 | 101% (inactive)
CCCS(=O)(=O)NCCN1CCC(n2c(=O)[nH]c3ccccc32)CC1 | 120% (inactive)
O=C(N[C@@H](Cc1ccccc1)CN1CCC(n2c(=O)[nH]c3ccccc32)CC1)c1cnc2ccccc2c1 | 116% (inactive)
C[C@H](CN1CCC2(CC1)CNc1ccccc12)NC(=O)c1ccc2ccccc2c1 | 34.6% (active)
C[C@@H](CN1CCC(n2c(=O)[nH]c3cc(-c4cccnc4)ccc32)CC1)NC(=O)[C@H]1C[C@@H]1c1ccccc1 | 53.2% (inactive)
